In assay [1] the target is Lysosomal acid glucosylceramidase (Homo sapiens) (UniProt P04062). As to the kind of experiment: Glucocerebrosidase-p2 (AID 348; in the data active = potency below about 10 µM; note: potency is the fitted concentration of half-maximal effect). The settings on record: purified GBA, blue fluorogenic substrate, 40 min. Summed up:
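Compounds titrated from 0.6 nM upwards against 0.2 nM enzyme in pH 5.9 citric acid/KH2PO4, taurocholate, tween-20; blue fluorogenic substrate 80 uM, 40 min room temperature, stopped and read Ex 365/Em 440 for AC50.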

Assay [2] is described as follows: AP1 Signaling Pathway (AID 357; active = well fitted curve in either direction with a large enough effect, not every such curve was filed as active; note: % is set by controls: 0 for no effect and ±100 for the full control effect). The settings on record: ME-180 AP-1-bla reporter, EGF-induced, beta-lactamase ratio, 5 h; at 7.69 µM (top of the series) unless noted. Summed up:
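AP-1-bla ME-180 cells with beta-lactamase reporter under AP-1 response element, stimulated with EC50 EGF; compounds titrated, 5 hours at 37 degrees Celsius. CCF4 read at 460/530 nm ratio; positive and negative modulators judged by AC50.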

In assay [3] the target is Cytochrome P450 1A2 (Homo sapiens) (UniProt P05177). As to the kind of experiment: p450-cyp1a2 (AID 410; calls by dose curve; note: potency is the fitted concentration of half-maximal effect). The settings on record: recombinant CYP1A2, luciferin-ME demethylation, luminescence; series mostly up to 57 µM. Summed up: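 Inhibition was calculated relative to 57 uM furafylline (full inhibition). The reaction used human CYP1A2 at 20nM with Luciferin-ME at its Km, 100uM, driven by an NADPH-regenerating system for 60 min at room temperature.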

Assay [4] can be described thus: NFAT Signaling Pathway (AID 444; active = well fitted curve in either direction with a large enough effect, not every such curve was filed as active;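 note: carbachol stimulus at about its EC50 of 1 µM final; % is set by controls: 0 for no effect and ±100 for the full control effect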). The settings on record: Jurkat NFAT-bla M1, carbachol, beta-lactamase ratio, 5 h; at 7.69 µM (top of the series) unless noted. Summed up: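 Jurkat cells with NFAT-driven β-lactamase reporter and co-expressed M1 receptor, stimulated with carbachol (final 1 uM, ~EC50), compound titration, 5 h at 37 °C. CCF4 loaded 1 h at RT; 460/530 nm ratio gave %activity and AC50.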

A short description of assay [5]: Stat Signaling Pathway (AID 446; active = well fitted curve in either direction with a large enough effect, not every such curve was filed as active;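 note: ME-180 cervical cancer cells given 40 pM IL-6 alongside compound; SIE-controlled beta-lactamase reporter measured as 460/530 nm FRET emission ratio; % is set by controls: 0 for no effect and ±100 for the full control effect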). The settings on record: ME-180 SIE beta-lactamase reporter, IL-6 stimulated, 5 h; at 7.69 µM (top of the series) unless noted. Summed up:
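Screening format detects activators and inhibitors alike: ME-180 SIE-bla cells stimulated at 40 pM IL-6 for 5 hrs with compound, then dual-emission beta-lactamase read at 405 nm excitation.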

Assay [6] addresses Glucocorticoid receptor (Homo sapiens) (UniProt P04150). In words: GR-GFP Redistribution (AID 450;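 active = compounds whose dose series gives a full or clear partial fitted curve of increased nuclear translocation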; note: potency is the fitted concentration of half-maximal effect). The settings on record: U2OS GR-GFP nuclear translocation, laser cytometry, 2 h.
The target is the same in assay [7]. In words: GR-EFC Redistribution (AID 451; calls by dose curve; note: potency is the fitted concentration of half-maximal effect). The settings on record: CHO-K1 GR-EFC translocation, beta-gal luminescence, 2 h. Summed up: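 CHO-K1 cells expressing nuclear EA and GR-ED fragments of b-gal; compounds titrated up to 46 uM final, 2 h at 37 C. GR nuclear translocation read as complemented b-gal luminescence after 1 h RT detection.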
Assay [8] addresses Mitogen-activated protein kinase 10 (Mus musculus) (UniProt Q61831). In words: JNK3 AlphaScreen Assay (AID 530; active = well fitted curve in either direction with a large enough effect, not every such curve was filed as active;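 note: kinase came from lysate of stimulated human HepG2 cells; signal reports phosphorylation of biotinylated GST-cJun 1-79 at Ser73 with 10 µM ATP; % is set by controls: 0 for no effect and ±100 for the full control effect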). The note with it: JNK3 lysate, c-Jun phosphorylation; series mostly up to 57.1 µM. Summed up:
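qHTS format: compounds tested as titrations against IL-1beta/TNF-alpha-activated HepG2 lysate JNK3 with biotin-GST-cJun substrate and 10 uM ATP at room temperature. Loss of anti-phospho-cJun AlphaScreen signal indicates inhibition.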
In general terms: Alpha assays give light when donor and acceptor beads are brought close together.

The nature of assay [9]: Primary qHTS for small molecule stabilizers of the endoplasmic reticulum resident proteome: Secreted ER Calcium Modulated Protein (SERCaMP) assay (AID 1508630). Note: % is set by controls: 0 for no effect and ±100 for the full control effect. The settings on record: SH-SY5Y GLuc-SERCaMP (Gaussia luciferase released on ER calcium loss) secretion, thapsigargin, luminescence; series mostly up to 38.4 µM. Summed up:
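GLuc-SERCaMP-expressing SH-SY5Y cells, pretreated 16 h with compound, are challenged with thapsigargin to empty ER calcium stores; after 4 h, coelenterazine is added directly to the medium and luminescence is imaged.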

Assay [10] has as its target 3',5'-cyclic-AMP phosphodiesterase 4B (Homo sapiens) (UniProt Q07343). In words: qHTS Assay for Inhibitors of PDE-IV (AID 607; active = well fitted activation curve with a large enough effect in the main read-out, with a control signal flat, not every such curve was filed as active; note: % of control where 0% means no effect). The settings on record: HEK293 ACTOne CNG channel cells, membrane potential fluorescence; series mostly up to 22.9 µM. Summed up: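 The readout is membrane depolarisation from a cAMP-sensing CNG channel, detected with a potential dye at ex 535/em 590. Cells were HEK293-derived (endogenous PDE-IV) at 1000 cells/well, titrated up to 22.9 uM final.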

Assay [11] deals with Cytochrome P450 3A4 (Homo sapiens) (UniProt P08684). In words: qHTS Assay for Activators of Cytochrome P450 3A4 (AID 885). Note: nearly all actives have a fitted effect of over 65% in size. The settings on record: recombinant CYP3A4, Luciferin-PPXE luminescence, 60 min; series mostly up to 57.1 µM. Summed up:
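Steps: enzyme/substrate mix dispensed; compound added, 10 min RT; NADPH regeneration solution added, 60 min RT; luciferin detection buffer stops reaction; 20 min later luminescence measured.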
(In qHTS, concentration-response curves come from the screen itself.)

Assay [12] can be described thus: qHTS Assay for Identification of Small Molecule Agonists for Hypoxia Response Element Signaling Pathway (AID 914; active = well fitted activation curve with a large enough effect in the signal ratio, with a control signal flat, not every such curve was filed as active; the % refers to the signal ratio; note: % of control where 0% means no effect). The note with it: ME-180 (cervical carcinoma) HRE-bla reporter, beta-lactamase ratio, CoCl2, 17 h; activation: active compounds read high. Summed up:
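Read-out: CCF4 FRET ratio of 460nm to 530nm emission (excitation 405nm) after 2.5 hours at room temperature, taken from HRE-bla ME-180 cells that had been exposed to compound and EC50 CoCl2 for 17 hours.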

A short description of assay [13]: Confirmation and Secondary Assay for Modulators of Hemoglobin Beta Chain Splicing at IVS2 705 locus (AID 930).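 Note: HeLa cells stably expressing the EGFP-705 splicing reporter; GFP fluorescence per well restored by corrected splicing of the IVS2-705 intron in EGFP; % of control where 0% means no effect.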 The note with it: HeLa EGFP-705 splicing reporter, GFP fluorescence, 48 h; series mostly up to 38.3 µM. Summed up: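 HeLa EGFP-705 reporter; 500 cells/well, o/n 37C 5% CO2; cpd 2 d; 488 ex/500-520 em laser scan; total peak GFP intensity/well. Ref: 500 nM […] antisense PNA.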

In assay [14] the target is Ubiquitin carboxyl-terminal hydrolase 1 (Homo sapiens) (UniProt O94782). As to the kind of experiment: Inhibitors of USP1/UAF1: Pilot qHTS (AID 504865).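 Note: rhodamine fluorescence freed from ubiquitin-rhodamine substrate followed over time; top concentration of the series differs between compounds; % is set by controls: 0 for no effect and ±100 for the full control effect; nearly all actives have a fitted effect of over 35% in size.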 The settings on record: purified USP1/UAF1, Ub-rhodamine cleavage fluorescence; series mostly up to 54.9 µM. Summed up:
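Deubiquitinase activity followed as kinetic rhodamine fluorescence release from 150 nM Ub-Rho. 1 nM USP1/UAF1 with compound, after 15 min room-temperature preincubation, in HEPES pH 7.8 buffer containing TCEP, EDTA, BSA and Tween-20.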

Assay [15] deals with Cytochrome P450 2C19 (Homo sapiens) (UniProt P33261). In words: qHTS Assay for Inhibitors and Substrates of Cytochrome P450 2C19 (AID 899). Note: potency is the fitted concentration of half-maximal effect; nearly all actives have a fitted effect of over 60% in size. The note with it: recombinant CYP2C19, luciferin-H EGE luminescence; series mostly up to 57.1 µM. Summed up:
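Signal comes from luciferase acting on luciferin released by CYP2C19-mediated hydroxylation of Luciferin-H EGE, 10uM (KM). Assay mix: 5nM enzyme, 50mM KPO4; 60 min at 37C with NADPH regeneration. Data normalized against 57uM ketoconazole.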

Assay [16] concerns the target Dual specificity protein kinase CLK4 (Homo sapiens) (UniProt Q9HAZ1). In words: qHTS Assay for Inhibitors of CDC-like Kinase 4 (ADP-FP Assay) (AID 1795).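 Note: recombinant human CLK4 phosphorylating RS repeat peptide at 1 µM ATP; % is set by controls: 0 for no effect and ±100 for the full control effect; nearly all actives have a fitted effect of over 60% in size.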 The settings on record: Transcreener ADP fluorescence polarization; series mostly up to 50 µM. Summed up:
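Kinase activity was measured as ADP production using Transcreener orange tracer (4 nM) and ADP antibody (1 ug/mL) fluorescence polarization, with ADP calculated from a calibration curve. The 1 h reaction contained 6.25 nM Clk4, 1 uM ATP and 100 uM RS peptide at pH 7.5 with Mg2+.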

In assay [17] the target is Cytochrome P450 2C9 (Homo sapiens) (UniProt P11712). In words: qHTS Assay for Inhibitors and Substrates of Cytochrome P450 2C9 (AID 883). Note: potency is the fitted concentration of half-maximal effect; nearly all actives have a fitted effect of over 60% in size. The note with it: recombinant CYP2C9, luciferin-H luminescence, 60 min; series mostly up to 57.1 µM. Summed up:
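Signal: luciferase luminescence reporting luciferin produced by CYP2C9. Conditions: 10nM enzyme, Luciferin-H 100uM at KM, 25mM KPO4, 37C, 60 min NADPH-driven reaction. Reference: 57uM sulphaphenazole as 100% inhibition.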

In assay [18] the target is Cytochrome P450 3A4 (Homo sapiens) (UniProt P08684). As to the kind of experiment: qHTS Assay for Inhibitors and Substrates of Cytochrome P450 3A4 (AID 884). Note: potency is the fitted concentration of half-maximal effect; nearly all actives have a fitted effect of over 50% in size. The note with it: recombinant CYP3A4, Luciferin-PPXE luminescence; series mostly up to 57.1 µM. Summed up:
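20 nM human CYP3A4 with 25 uM Luciferin-PPXE (at KM) in 200 mM KPO4, preincubated 10 min with compound; NADPH regeneration started a 60 min RT reaction. Luciferin detected by luminescence, normalized to 57 uM ketoconazole as full inhibition.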

Assay [19] addresses Cytochrome P450 2D6 (Homo sapiens) (UniProt P10635). As to the kind of experiment: qHTS Assay for Inhibitors and Substrates of Cytochrome P450 2D6 (AID 891). Note: potency is the fitted concentration of half-maximal effect; nearly all actives have a fitted effect of over 60% in size. The note with it: recombinant CYP2D6, luciferin-ME EGE luminescence; series mostly up to 57.1 µM. Summed up:
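Human CYP2D6 (5 nM) with 30 uM Luciferin-ME EGE (at Km) in 100 mM KPO4, compound preincubated 10 min, then NADPH regeneration system for 60 min at room temperature. Luciferin read by luminescence; normalized to 1.43 uM quinidine.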

A number with no mark means an inactive call. Records with an inconclusive call do not appear. The source made the active and inactive calls. Unless noted, calls come from the whole dose curve; as a rule, active = well fitted curve in the direction sought with a large enough effect; inconclusive = small, poorly fitted or top-dose-only effect, or another doubt; inactive = no such curve, though single readings can be large; an effect the other way counts as inactive or inconclusive.

Sequence of Ubiquitin carboxyl-terminal hydrolase 1 (Homo sapiens) (O94782 whole entry, looked up): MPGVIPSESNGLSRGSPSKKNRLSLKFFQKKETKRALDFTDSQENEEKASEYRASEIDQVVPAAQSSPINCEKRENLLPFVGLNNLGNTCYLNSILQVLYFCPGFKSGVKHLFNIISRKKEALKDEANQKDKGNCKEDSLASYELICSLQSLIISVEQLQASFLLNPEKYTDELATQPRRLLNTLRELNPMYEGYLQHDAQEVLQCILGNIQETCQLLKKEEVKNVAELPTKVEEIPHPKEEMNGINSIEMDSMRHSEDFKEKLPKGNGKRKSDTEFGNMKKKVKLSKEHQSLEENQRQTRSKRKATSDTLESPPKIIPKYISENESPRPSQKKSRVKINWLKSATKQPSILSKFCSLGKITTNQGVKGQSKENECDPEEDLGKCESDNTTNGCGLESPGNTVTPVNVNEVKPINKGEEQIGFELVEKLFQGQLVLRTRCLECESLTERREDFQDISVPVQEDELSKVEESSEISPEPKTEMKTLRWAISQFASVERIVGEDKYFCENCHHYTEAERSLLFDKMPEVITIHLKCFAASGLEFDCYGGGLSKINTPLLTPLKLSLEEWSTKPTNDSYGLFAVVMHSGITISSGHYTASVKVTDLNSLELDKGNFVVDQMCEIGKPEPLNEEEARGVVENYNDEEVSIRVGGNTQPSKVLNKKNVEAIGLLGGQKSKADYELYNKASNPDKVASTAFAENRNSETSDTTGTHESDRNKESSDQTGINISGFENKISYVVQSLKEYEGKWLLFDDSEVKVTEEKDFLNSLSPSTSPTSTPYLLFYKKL
Sequence of Glucocorticoid receptor (Homo sapiens) (P04150 whole entry, looked up, the tested form may be a part): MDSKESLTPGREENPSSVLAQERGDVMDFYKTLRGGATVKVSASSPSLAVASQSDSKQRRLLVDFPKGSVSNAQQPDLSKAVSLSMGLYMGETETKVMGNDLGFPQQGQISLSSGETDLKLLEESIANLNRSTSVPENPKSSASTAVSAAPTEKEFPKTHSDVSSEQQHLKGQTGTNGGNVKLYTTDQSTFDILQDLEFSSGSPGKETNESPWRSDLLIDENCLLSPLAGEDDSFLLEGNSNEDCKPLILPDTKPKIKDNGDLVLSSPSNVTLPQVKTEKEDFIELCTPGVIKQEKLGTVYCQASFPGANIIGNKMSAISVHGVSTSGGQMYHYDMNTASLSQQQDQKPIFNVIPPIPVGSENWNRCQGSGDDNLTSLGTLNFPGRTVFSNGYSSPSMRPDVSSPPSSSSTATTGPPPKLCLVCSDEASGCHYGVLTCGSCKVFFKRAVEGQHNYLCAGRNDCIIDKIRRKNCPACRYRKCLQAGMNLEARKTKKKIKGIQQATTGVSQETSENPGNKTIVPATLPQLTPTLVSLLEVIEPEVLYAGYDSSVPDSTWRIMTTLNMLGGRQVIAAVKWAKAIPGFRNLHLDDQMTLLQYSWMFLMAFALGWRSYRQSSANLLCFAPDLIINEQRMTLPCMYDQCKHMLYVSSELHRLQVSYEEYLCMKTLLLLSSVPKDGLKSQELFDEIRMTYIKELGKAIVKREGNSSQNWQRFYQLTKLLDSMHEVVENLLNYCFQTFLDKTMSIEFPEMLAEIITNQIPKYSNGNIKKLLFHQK
Sequence of Cytochrome P450 3A4 (Homo sapiens) (P08684 whole entry, looked up): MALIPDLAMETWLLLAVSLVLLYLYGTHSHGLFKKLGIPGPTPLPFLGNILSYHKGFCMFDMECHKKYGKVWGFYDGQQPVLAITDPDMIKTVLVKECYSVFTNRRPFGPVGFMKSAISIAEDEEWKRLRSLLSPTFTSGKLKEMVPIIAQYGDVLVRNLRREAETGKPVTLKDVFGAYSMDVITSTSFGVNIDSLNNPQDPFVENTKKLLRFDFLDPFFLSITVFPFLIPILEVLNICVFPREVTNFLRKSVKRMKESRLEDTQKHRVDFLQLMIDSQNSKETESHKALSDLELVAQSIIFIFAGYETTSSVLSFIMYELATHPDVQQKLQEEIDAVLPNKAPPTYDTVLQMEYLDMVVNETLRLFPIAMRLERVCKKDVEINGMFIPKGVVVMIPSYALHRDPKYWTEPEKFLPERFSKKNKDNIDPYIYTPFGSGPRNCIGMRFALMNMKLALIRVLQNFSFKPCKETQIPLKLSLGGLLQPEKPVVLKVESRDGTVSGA
Sequence of Lysosomal acid glucosylceramidase (Homo sapiens) (P04062 whole entry, looked up): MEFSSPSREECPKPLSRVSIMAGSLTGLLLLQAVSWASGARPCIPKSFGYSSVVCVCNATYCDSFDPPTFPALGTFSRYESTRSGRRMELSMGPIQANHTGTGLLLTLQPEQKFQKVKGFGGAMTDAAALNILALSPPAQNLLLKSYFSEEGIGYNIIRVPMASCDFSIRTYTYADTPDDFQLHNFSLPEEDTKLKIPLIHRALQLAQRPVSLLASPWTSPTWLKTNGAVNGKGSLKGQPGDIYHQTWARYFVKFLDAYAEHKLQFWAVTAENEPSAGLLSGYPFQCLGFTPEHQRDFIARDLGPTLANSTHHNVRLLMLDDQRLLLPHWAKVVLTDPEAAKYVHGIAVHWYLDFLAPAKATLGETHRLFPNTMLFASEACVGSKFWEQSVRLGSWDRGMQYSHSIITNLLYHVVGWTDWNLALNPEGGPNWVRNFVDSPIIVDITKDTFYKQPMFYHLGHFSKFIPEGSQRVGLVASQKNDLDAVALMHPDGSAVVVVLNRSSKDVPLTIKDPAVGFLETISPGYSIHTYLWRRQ
Sequence of Cytochrome P450 1A2 (Homo sapiens) (P05177 whole entry, looked up): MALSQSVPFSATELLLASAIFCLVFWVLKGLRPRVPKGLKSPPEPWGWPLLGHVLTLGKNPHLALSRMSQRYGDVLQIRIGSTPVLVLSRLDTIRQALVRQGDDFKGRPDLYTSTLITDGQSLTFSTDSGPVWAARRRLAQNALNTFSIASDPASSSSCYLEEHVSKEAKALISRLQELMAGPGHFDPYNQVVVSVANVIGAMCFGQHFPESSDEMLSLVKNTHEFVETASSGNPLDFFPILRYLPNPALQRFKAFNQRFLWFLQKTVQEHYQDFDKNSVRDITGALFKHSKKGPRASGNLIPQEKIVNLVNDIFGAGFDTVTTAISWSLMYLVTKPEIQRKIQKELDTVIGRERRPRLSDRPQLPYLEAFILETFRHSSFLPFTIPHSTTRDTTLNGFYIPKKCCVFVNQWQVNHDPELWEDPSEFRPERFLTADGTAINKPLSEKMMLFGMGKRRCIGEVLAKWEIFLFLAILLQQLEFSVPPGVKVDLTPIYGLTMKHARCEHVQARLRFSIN
Sequence of 3',5'-cyclic-AMP phosphodiesterase 4B (Homo sapiens) (Q07343 whole entry, looked up): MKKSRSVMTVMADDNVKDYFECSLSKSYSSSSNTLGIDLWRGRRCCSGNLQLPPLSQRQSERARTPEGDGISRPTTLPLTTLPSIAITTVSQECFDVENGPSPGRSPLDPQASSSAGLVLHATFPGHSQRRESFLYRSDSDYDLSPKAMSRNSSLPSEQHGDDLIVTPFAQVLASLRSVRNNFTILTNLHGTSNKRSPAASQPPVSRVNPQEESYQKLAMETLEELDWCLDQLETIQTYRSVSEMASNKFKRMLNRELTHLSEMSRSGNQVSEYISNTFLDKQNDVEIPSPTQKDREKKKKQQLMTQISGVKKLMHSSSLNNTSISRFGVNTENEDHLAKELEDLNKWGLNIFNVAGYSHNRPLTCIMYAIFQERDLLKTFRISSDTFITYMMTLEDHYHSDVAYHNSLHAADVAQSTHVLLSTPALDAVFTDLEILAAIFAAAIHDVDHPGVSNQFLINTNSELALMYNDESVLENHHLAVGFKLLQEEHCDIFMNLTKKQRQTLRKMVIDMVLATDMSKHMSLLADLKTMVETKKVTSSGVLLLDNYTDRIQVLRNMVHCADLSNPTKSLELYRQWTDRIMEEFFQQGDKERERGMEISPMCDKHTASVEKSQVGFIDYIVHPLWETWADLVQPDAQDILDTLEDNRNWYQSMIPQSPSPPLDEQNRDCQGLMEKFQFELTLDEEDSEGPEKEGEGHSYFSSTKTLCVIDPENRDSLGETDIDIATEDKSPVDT
Sequence of Dual specificity protein kinase CLK4 (Homo sapiens) (Q9HAZ1 whole entry, looked up): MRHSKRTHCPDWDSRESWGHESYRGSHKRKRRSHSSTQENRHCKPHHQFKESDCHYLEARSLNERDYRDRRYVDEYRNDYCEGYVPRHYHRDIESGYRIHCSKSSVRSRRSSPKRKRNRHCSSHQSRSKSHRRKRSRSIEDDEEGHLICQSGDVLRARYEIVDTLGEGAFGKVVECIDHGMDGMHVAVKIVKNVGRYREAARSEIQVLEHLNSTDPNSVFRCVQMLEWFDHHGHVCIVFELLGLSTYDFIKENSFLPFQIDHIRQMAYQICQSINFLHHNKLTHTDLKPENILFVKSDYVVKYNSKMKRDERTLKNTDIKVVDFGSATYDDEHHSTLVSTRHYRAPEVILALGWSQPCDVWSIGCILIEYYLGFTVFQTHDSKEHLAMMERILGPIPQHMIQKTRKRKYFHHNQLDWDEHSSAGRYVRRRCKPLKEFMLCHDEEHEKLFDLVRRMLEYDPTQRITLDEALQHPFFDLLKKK
Sequence of Cytochrome P450 2C9 (Homo sapiens) (P11712 whole entry, looked up): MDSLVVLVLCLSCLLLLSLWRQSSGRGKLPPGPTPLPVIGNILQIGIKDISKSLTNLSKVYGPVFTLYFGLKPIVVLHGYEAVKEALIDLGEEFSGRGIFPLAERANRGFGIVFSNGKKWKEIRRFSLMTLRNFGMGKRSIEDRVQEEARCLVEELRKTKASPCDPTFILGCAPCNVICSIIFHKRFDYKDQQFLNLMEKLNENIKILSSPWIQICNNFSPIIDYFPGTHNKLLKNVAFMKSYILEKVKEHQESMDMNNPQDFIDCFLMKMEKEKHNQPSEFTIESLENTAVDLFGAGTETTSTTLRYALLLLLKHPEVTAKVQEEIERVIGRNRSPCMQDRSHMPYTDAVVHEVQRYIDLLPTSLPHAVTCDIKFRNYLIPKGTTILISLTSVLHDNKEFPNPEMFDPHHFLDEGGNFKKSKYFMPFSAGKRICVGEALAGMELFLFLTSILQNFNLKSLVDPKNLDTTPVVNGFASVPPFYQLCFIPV

On to `O=c1c(-c2ccccc2)nc2cncnc2n1Cc1ccccc1Cl`, for which the Potency is above 11.4 µM in assay [1], 2 µM (active) in [3], above 9.22 µM in [6] and above 46 µM in assay [7]. Further, the activity change, negative = inhibition is 1.43% in assay [2] and -6.41% in assay [4]. The activity, negative = inhibition in assay [5] is 5.03%. In addition, in assay [8], the Potency entry is “inactive”. In assay [9], the outcome was inactive.

On to `Cc1ccccc1-c1nccc(-n2ccnc2)n1`, for which the Potency is above 11.4 µM in assay [1], 0.0794 µM (active) in [3], above 46 µM in assay [6] and above 46 µM in [7]. Also, the activity change, negative = inhibition in assay [2] is 5.77%; in assay [4], -8.66%. Further, the activity, negative = inhibition in assay [5] is 12.8%. Moreover, the Potency entry in assay [8], in [10], in assay [11] and in [14] was “inactive” each time. Moreover, the activation in assay [12] is -1.43%. Also, the compound was called inactive in assay [13] and in assay [9].

For the compound `COc1ccccc1-c1cc(Nc2ccc(F)cc2)ncn1`, the Potency in [1] is above 11.4 µM; in assay [3], 2 µM (active); in assay [6] it was above 46 µM; in assay [7], above 46 µM; in [15], 7.94 µM (active). In [5], the activity, negative = inhibition is -19.9%. For the same compound, the Potency result in assay [8] and in assay [16] was “inactive” each time. In assay [9], the outcome was inactive.

`COCCNc1ccnc(-c2c(C)noc2C)n1`: the Potency in assay [1] was above 11.4 µM; in assay [3], 2.51 µM (active); in assay [6] it was above 46 µM; in assay [7], above 46 µM. The activity change, negative = inhibition is 3.45% in assay [2] and 9% in [4]. Moreover, the activity, negative = inhibition in assay [5] is 5.3%. The Potency result in assay [8], in [10], in assay [11] and in assay [14] was “inactive” throughout. Also, the compound was classed as inactive in assay [13] and in [9].

For `COCCNc1nc(-c2ccccc2C(F)(F)F)nc2ccccc12`, the activity change, negative = inhibition in assay [2] is -4.03%; in assay [4] it was 5.96%. The results for the Potency in [3], in [6] and in assay [7] were 1.26 µM (active), above 46 µM and above 46 µM, respectively. The activity, negative = inhibition in assay [5] was 15.8%. Besides, the Potency result in assay [8], in assay [11], in assay [16] and in assay [14] was “inactive” each time. Moreover, the outcome in assay [9] was inactive.

Take `COc1cccc(-c2cncnc2NCCc2cnc[nH]2)c1`: the Potency in [1] was above 11.4 µM; in assay [3] it was 0.398 µM (active); in [6] it was above 46 µM; in [7], above 46 µM; in [17], 251 nM (active); in assay [18], 631 nM (active). Moreover, in [19], the Potency was 7.94 µM (active). Moreover, the values for the activity change, negative = inhibition in assay [2] and in assay [4] were -20.9% and -4.17%, respectively. Also, the activity, negative = inhibition in assay [5] was -17%. Moreover, the Potency entry in [8], in [10], in [11] and in assay [14] was “inactive” in each case. For the same compound, the call in assay [13] and in assay [9] was inactive.

The values above are taken from PubChem BioAssay (NCATS).
